TRHR agonist: agonists of human TRH receptor. hit rate 0.18% among 360,000. AID 493084. P34981. TRHR cells, calcium flux fluo-8, FDSS agonist mode. activation, % at 2 µM; further: 0% is about no effect
Target sequence (P34981 whole entry, looked up): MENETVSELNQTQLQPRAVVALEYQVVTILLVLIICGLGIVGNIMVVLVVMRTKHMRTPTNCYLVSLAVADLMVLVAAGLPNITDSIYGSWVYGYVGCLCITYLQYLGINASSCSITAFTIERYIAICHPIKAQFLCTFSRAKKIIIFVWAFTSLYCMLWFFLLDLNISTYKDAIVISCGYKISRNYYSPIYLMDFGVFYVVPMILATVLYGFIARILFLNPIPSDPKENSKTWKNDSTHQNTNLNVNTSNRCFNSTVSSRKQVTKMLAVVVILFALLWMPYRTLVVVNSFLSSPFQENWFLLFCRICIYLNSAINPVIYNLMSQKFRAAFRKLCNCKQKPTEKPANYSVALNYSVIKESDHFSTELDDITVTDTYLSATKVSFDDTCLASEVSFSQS
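TRHR-expressing cells loaded with fluo-8 calcium dye; 23 nL library compound pin-transferred, kinetic FDSS fluorescence (Ex 480/Em 530) recorded about 180 s for agonist-induced calcium release, before a 10 nM TRH EC20 addition for potentiator mode.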
D1 ag: activates the human D1 dopamine receptor | P21728 | HEK293 T-REx D1 cells, calcium flux, agonist mode | activation, % at 2 µM | hit rate 1% among 360,000; further: 0% is about no effect
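Agonism was scored from calcium flux recorded over 180 s (1 read/s) after pintool compound addition, following a 10-cycle baseline. Cells were inducible force-coupled HEK293 TREx D1, plated overnight at 30 C and loaded with no-wash calcium dye.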
D1 potentiator: enhances dopamine response at the human D1 receptor | P21728 | HEK293 TREx D1 cells, calcium flux, dopamine EC20 potentiation | potentiation, % at 10 µM | hit rate 0.036% among 360,000 | AID 504651; in the data active means potentiation above about 30%; further: 0% is about no effect
D1 antagonist: antagonists of human D1 dopamine receptor | activity change, negative = inhibition, % at 10 µM | hit rate 3.2% among 360,000 | HEK293 TREx D1 cells, calcium flux, dopamine EC80; hits give low values | AID 504652; in the data active means activity change below about -30%; further: on the % scale 0 is the no-effect control and ±100 the full control effect
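Antagonism measured as reduced calcium response to an EC80 dopamine addition following 180 s compound pre-read; cells were inducible HEK293 Trex D1 plated overnight at 30 C, read kinetically at 1 cycle/sec.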
GRP78 ERSR act: inducers of ER stress response in human glioma cells; Potency, µM, without a hit: top-dose activation, most hits filed as activators; U87-MG GRP78 promoter luciferase reporter, 16 h; hit rate 0.02% among 420,000; active means well fitted activation curve with a large enough effect; further: potency means the concentration at half of the fitted maximal effect; series mostly up to about 76 µM; % of control where 0% means no effect; nearly all actives have a fitted effect of over 35% in size
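Stably transfected U87-MG glioma cells carrying a GRP78-based luciferase sensor; 16 h compound incubation. Luminescence end-point read 10 min after Bright-Glo addition at room temperature.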
TRHR PAM: allosterically enhances the human TRH receptor. TRHR cells, fluo-8 calcium fluorescence, EC20 TRH enhancement. hit rate 0.66% among 360,000. enhancement, % at 2 µM. P34981. AID 493056; in the data active means enhancement above about 30%; further: 0% is about no effect
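Enhancer read-out: after compound pinning and an initial kinetic agonist-mode read, an EC20 of TRH (10 nM final) was injected and fluo-8 calcium signal (Ex 480/Em 530) followed at 1 s/cycle for 100 cycles in TRHR-expressing cells.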
An asterisk follows results filed as active; · = no result shown; ! = a repeat was not active. An excerpt weighted towards active compounds, which were near 4% of everything screened. Unless noted, no stated cut-off is given here; in the data, active means activation above about 30%; inactive means the rest.

SMILES	TRHR agonist	D1 ag	D1 potentiator	D1 antagonist	GRP78 ERSR act	TRHR PAM
COCCn1c(=O)c(-c2ccc(Cl)cc2)nc2cnc(N3CCNCC3)nc21	·	·	·	·	-1%	·
COc1cccc(-n2ccnc2SCC(=O)Nc2ccccc2F)c1	-3	3	-5	-37*	-2%	-3
CCOc1ccccc1NC(=O)c1nc(S(=O)(=O)Cc2ccccc2)ncc1Cl	1	1	-1	-18	-15%	-9
CCOc1ccccc1-c1nc(CN2CCCN(C(=O)c3ccco3)CC2)c(C)o1	-1	-2	-4	-67*	-5%	1
COc1ccc(CNC(=O)C(OC(C)=O)c2ccccn2)cc1 (stereo unspecified)	0	1	-3	0	-3%	17
CCOc1ccc(CCNC(=O)COC(=O)c2oc3ccccc3c2COC)cc1OCC	-1	2	0	15	-5%	5
O=C(CCc1ccccc1)NC1CC(=O)N(c2cccc(F)c2)C1 (stereo unspecified)	0	-1	1	·	-3%	37*
Cc1cccc2sc(N(CCCN(C)C)C(=O)c3ccc(Cl)s3)nc12	0	37*!	-3	-1	-3%	-7
O=C(NNC(=S)NC(=O)c1sc2ccccc2c1Cl)c1ccc(Cl)cc1	1	141*	-5	-38*	4%	-3
O=C(Nc1ccc(CN2CCCCC2)cc1)Nc1ccccc1Cl	3	14	0	0	-1%	2
CSc1nccc(Oc2cccc(C#N)c2)n1	-1	2	-10	-33*	-2%	0
CCc1nnc(NC(=O)CSc2nnc(Cc3ccccc3)n2-c2ccccc2)s1	-1	3	-9	-13	-3%	-7
Cc1oc2ccc(O)c(CN(C)Cc3ccccc3)c2c1C(=O)Nc1ccccc1	-1	-2	-4	-44*	-3%	13
CCCCN(CCCC)S(=O)(=O)c1ccc(C(=O)Nc2sc3c(c2C(N)=O)CCN(CC)C3)cc1	17	78*	2	6	-7%	28
Cc1cc(C)cc(-n2ccn(CC(=O)Nc3ccccc3C(F)(F)F)c(=O)c2=O)c1	0	10	-4	-14	-3%	-7
CCCCCCOc1ccc(N2C(=O)CC(SCCN)C2=O)cc1 (stereo unspecified)	1	64*	-8	-16	4%	6
COc1cccc(NC(=O)Cn2nc(-c3ccncc3)ccc2=O)c1	0	0	-4	-44*	1%	-6
COc1ccc(C2N(C(C)=O)CCCN2S(=O)(=O)c2ccc(C)cc2)cc1 (stereo unspecified)	0	0	-7	1	6%	-1
COc1ccc(CCNC(=O)C2=C(C)C(=O)OC23CCCCC3)c(OC)c1OC	0	0	-4	-11	·	31*
Cc1ccccc1OCCCn1c(=O)sc2ccccc21	0	4	-5	0	3%	4
Cc1cc(O)c2c(c1)OC1(C)CCC3C(C)(C)CCCC34COC2C14 (stereo unspecified)	·	·	·	·	-11%	·
CN(C)CCNc1ncnc2sc(-c3ccccc3)cc12	-2	1	-1	1	-8%	3
CCCOc1ccc(CCC(=O)N/N=C/c2ccncc2)cc1	-1	2	1	-36*	-2%	1
CC(C)C1N(C(=O)CN2CCCC2)CCN1S(=O)(=O)c1ccccc1 (stereo unspecified)	1	5	-12	-45*	-9%	-2
CCOC(=O)c1ccc(NC(=S)NCc2ccccc2)cc1	1	22	-17	-56*	8%	-1
SMILES	TRHR agonist	D1 ag	D1 potentiator	D1 antagonist	GRP78 ERSR act	TRHR PAM
O=[N+]([O-])c1cccc(S(=O)(=O)N2CCN(c3nc(-c4ccccc4)nc4ccccc34)CC2)c1	·	·	·	·	-3%	·
COc1ccc(C(=O)OC(C(=O)c2ccccc2)c2ccccc2)cc1 (stereo unspecified)	1	13	-8	-30*	-3%	4
CCOC(=O)c1sc2ncn(CC(=O)Nc3cccc(C)c3)c(=O)c2c1C	1	2	2	-35*	-5%	2
CN(C)c1nc(OCCOC(=O)c2ccccc2)nc(N(C)C)n1	2	31*	-1	0	-2%	-1
O=S(=O)(c1ccc(Cl)cc1)N1CCN(S(=O)(=O)c2ccc3c(c2)OCCO3)CC1	0	2	8	20	·	11
COc1ccc(C(=O)C(Sc2nnc(C)c(=O)[nH]2)c2ccc(OC)cc2)cc1 (stereo unspecified)	-1	2	-1	11	-2%	-2
CCCCN(C)CCCNC(=O)Cn1nc(CC)n2c(cc3sc(C)cc32)c1=O	0	0	-8	-27	-3%	2
CC(Sc1nc(=O)cc(N)n1CCc1ccccc1)C(=O)Nc1ccc(Cl)cc1 (stereo unspecified)	1	16	-2	-33*	0%	7
COc1ccccc1CN1CCOc2ccc(CN3CCC(Oc4cccnc4)CC3)cc2C1	·	·	·	·	-2%	·
CCOc1ccc(N(CC)C(=O)c2cc3c(s2)-c2ccc(Cl)cc2SC3)cc1	-2	3	-3	3	-1%	3
CC(=O)Nc1ccc(S(=O)(=O)NCC(=O)OCC(=O)N2CCc3ccccc32)cc1	0	3	-1	7	-6%	-1
COc1cc(S(=O)(=O)N(Cc2ccccn2)Cc2ccccc2Cl)ccc1-n1cnnn1	0	3	-6	-24	-3%	-2
CCC(C)(C)c1ccc(CC(C)CN2C[C@@H](C)O[C@@H](C)C2)cc1 (stereo partly specified)	·	·	·	·	-12%	·
O=C(Nc1cccc(Cl)c1)OCCOC(=O)Nc1cccc(Cl)c1	·	·	·	·	-3%	·
CCCc1[nH]nc2c1C(C1CCCCC1)C(C#N)=C(N)O2 (stereo unspecified)	0	0	-11	2	35µM*	4
COc1cc(-c2cc(C(=O)O)c3cc4ccccc4cc3n2)cc(OC)c1OC	·	·	·	·	-3%	·
O=C(COC(=O)c1ccc([N+](=O)[O-])cc1)NC1CCCC1	-1	1	-5	-45*	3%	-5
O=C(CCN1C(=O)S/C(=C/c2ccccc2)C1=O)Nc1ccc(C(=O)O)c(O)c1	-1	55*	18	22	-2%	-13
CCNc1nc(N)c(C(=O)c2ccc(Cl)s2)s1	0	1	-4	4	-2%	13

High-throughput results as filed in PubChem BioAssay.
